# The supplement of paper PMC6555819
# Key:
# Test in all cases: PBM binding z-score (relative to random genomic background probes); higher = stronger binding; sequences stand for … in GC…GCGATTGACAGCGTAGAATGAAGG
# [1] = tested on: FXR:RXRa (NR concentration 270 nM, RXRa partner concentration 90 nM)
# Summary of the method: (§1)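 Binding z-scores take random background probes as their reference. They come from custom Agilent 4×180K protein-binding microarrays incubated 1 h with ligand-free nuclear receptor dimers, with antibodies against each partner (one per run) detecting binding. Scanned fluorescence was regression-normalized.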
# [2] = tested on: LXRa:RXRa (NR concentration 270 nM, RXRa partner concentration 90 nM)
# Summary of the method: as §1
# [3] = tested on: LXRa homodimer (NR concentration 270 nM)
# Summary of the method: as §1
# [4] = tested on: LXRb:RXRa (NR concentration 270 nM, RXRa partner concentration 90 nM)
# Summary of the method: as §1
# [5] = tested on: LXRb homodimer (NR concentration 270 nM)
# Summary of the method: as §1
# [6] = tested on: PPARa:RXRa (NR concentration 270 nM, RXRa partner concentration 90 nM)
# Summary of the method: as §1
# [7] = tested on: PPARg:RXRa (NR concentration 180 nM, RXRa partner concentration 90 nM)
# Summary of the method: as §1
# [8] = tested on: PPARg:RXRa 270nM:90nM, anti-RXR (NR concentration 270 nM, RXRa partner concentration 90 nM)
# Summary of the method: as §1
# [9] = tested on: PPARg:RXRa 30nM:10nM, anti-RXR (NR concentration 30 nM, RXRa partner concentration 10 nM)
# Summary of the method: as §1
# [10] = tested on: PPARg:RXRa 90nM:30nM, anti-RXR (NR concentration 90 nM, RXRa partner concentration 30 nM)
# Summary of the method: as §1
# [11] = tested on: PPARg:RXRa DBDmut IVT, anti-RXR (DBD mutation: RXRa K156A/R161A, NR concentration 270 nM, RXRa partner concentration 90 nM)
# Summary of the method: as §1
# [12] = tested on: PPARg:RXRa IVT, anti-PPARg (NR concentration 270 nM, RXRa partner concentration 90 nM)
# Summary of the method: as §1
# [13] = tested on: PPARg DBDmut:RXRa IVT, anti-PPARg (DBD mutation: PPARg1 K132A/R137A, NR concentration 270 nM, RXRa partner concentration 90 nM)
# Summary of the method: as §1
# [14] = tested on: PPARg DBDmut IVT, anti-PPARg (DBD mutation: PPARg1 K132A/R137A, NR concentration 270 nM)
# Summary of the method: as §1
# [15] = tested on: PPARg homodimer (NR concentration 180 nM)
# Summary of the method: as §1
# [16] = tested on: PXR:RXRa (NR concentration 270 nM, RXRa partner concentration 90 nM)
# Summary of the method: as §1
# [17] = tested on: PXR homodimer (NR concentration 270 nM)
# Summary of the method: as §1
# [18] = tested on: RARa:RXR (NR concentration 270 nM, RXRa partner concentration 90 nM)
# Summary of the method: as §1
# [19] = tested on: RARa homodimer (NR concentration 270 nM)
# Summary of the method: as §1
# [20] = tested on: RARb:RXRa (NR concentration 270 nM, RXRa partner concentration 90 nM)
# Summary of the method: as §1
Sequence,PBM binding z-score [1],PBM binding z-score [2],PBM binding z-score [3],PBM binding z-score [4],PBM binding z-score [5],PBM binding z-score [6],PBM binding z-score [7],PBM binding z-score [8],PBM binding z-score [9],PBM binding z-score [10],PBM binding z-score [11],PBM binding z-score [12],PBM binding z-score [13],PBM binding z-score [14],PBM binding z-score [15],PBM binding z-score [16],PBM binding z-score [17],PBM binding z-score [18],PBM binding z-score [19],PBM binding z-score [20]
TCAGACAGGGGAAGGTAACTCAGGTACGCAGTCG,0.82,1.65,0.166,1.3,0.859,0.994,0.622,2.06,3.77,2.68,2.26,0.171,0.134,-0.73,0.755,0.624,0.441,0.193,0.801,0.352
ATCTCTAGGTAACAAGTTCAGCGAAAGAGAGGAC,0.684,0.959,0.732,0.934,1.33,2.01,1.88,2.43,0.884,2.22,3.7,2.88,1.31,2.15,1.32,1.9,1.83,1.15,1.27,1.81
GGTCGGAGGACAAGGTCAGAGCTTTGTCCGTAGA,2.18,1.7,-0.109,1.42,-0.689,2.43,0.581,1.58,-0.506,0.714,0.195,1.61,-0.429,-1.06,1.09,1.63,0.0611,1.82,-0.267,3.62
GCGACTGGCGCATCAGCAGGTTACCATAACTTAA,-0.425,-0.781,-0.313,-0.631,-1.19,-0.493,-0.0523,-0.785,-0.798,-0.75,-0.575,-0.748,-1.28,-1.31,-0.552,-0.518,-0.619,-0.34,-0.992,-1.03
CCTATTAGTAGACCATAAGGGCAACCGAAGCTCG,0.44,0.377,0.422,0.468,0.364,0.752,0.777,1.21,0.45,0.915,1.88,1.11,0.0545,0.0708,1.4,0.71,0.501,0.768,1.33,1.25
TCTATGAGTTGATTAGGGCAACCGAAACAGCGGA,0.319,0.351,-0.0686,0.151,-0.328,1.07,0.39,1.31,2.32,1.65,1.35,1.19,-0.00987,-0.582,-0.0125,0.279,-0.195,0.487,-0.0986,0.711
CCTTACGGGTCACGAGATTATAGCACGACGAGCG,6.02,4.05,0.0796,3.37,0.00532,5.42,6.21,5.93,2.99,4.95,4.81,4.72,1.92,0.779,2.33,3.46,0.13,4.62,1.2,4.26
CAGCCTAGGTCAGGGCCAGGATAGGAGGAACGTT,1.84,0.87,-0.49,0.522,-1.06,2.04,0.835,1.15,-0.0382,0.556,1.16,1.82,-0.747,-1.27,0.00488,0.262,-0.967,0.879,-0.655,3.49
TAGCCTAGGTCATGTGGGCCAGTATAGTGTCGGC,4.35,2.97,0.553,1.85,0.185,3.53,2.11,2.75,0.388,1.46,1.81,3.41,-0.502,-0.513,0.832,1.47,-0.447,2.33,-0.278,3.81
CCTAGTTGGTCAGGAGTTCACACACCGGATATGA,1.64,2.22,1.92,1.85,0.3,2.2,1.24,1.95,0.752,1.49,1.01,1.1,0.396,0.284,2.47,3.66,3.68,2.36,1.42,2.39
CCTAATTGGTCAAGGTCACACACGCTATAGGTAC,4.21,4.15,2.33,4.22,1.18,4.36,3.13,3.45,1.13,2.69,2.69,3.49,1.13,1.42,3.47,4.32,1.9,4.28,2.79,4.22
TCGAGTAGGTAACCAATGGGGCATTCAGCTTTCT,-0.177,0.0243,-0.581,0.362,-0.995,0.488,-0.0874,0.632,1.08,0.602,2.5,1.74,-0.421,-0.752,-0.5,-0.372,-0.877,-0.292,-0.817,0.0352
GCGACTGGGGCATCACCAGGTTACCATAACTTAA,-0.25,-0.178,-0.0644,0.637,-0.712,1.02,1.1,0.672,-0.379,0.216,3.65,3.39,-0.477,-0.785,0.0676,0.244,-0.357,0.695,-0.656,0.96
CCTAGTTGGTCCAGGTCACACACGCTATAGGTAC,1.93,2.22,1.52,2.41,0.771,2.58,1.47,1.46,0.532,1.01,1.21,2.28,0.272,0.266,2.22,2.34,1.6,2.66,1.7,2.59
